Screens (PubChem BioAssay)
miR122 inh: activators of miR-122 sensor in Huh7 cells; Huh7 psiCHECK-miR122 Renilla luciferase sensor, 48 h; hit rate 0.14% among 340,000; activation, % at 12.5 µM; AID 623901;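 active = mean activation of 30% or more, with every replicate also reaching 30%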;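 note: 0% = median of neutral control wells and 100% = median of positive control wells; higher luciferase signal means stronger suppression of miR-122 activity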
The depositor's hits bear a star. The sample as a whole holds a higher share of hits than the screen did.

SMILES	miR122 inh
COc1cccc(-c2cnc3c(c2)C(=O)N([C@H](C)CO)C[C@@H](C)[C@H](CN(C)Cc2cccnc2)O3)c1	2
C[C@H](CO)N1C[C@H](C)[C@@H](CN(C)C(=O)C2CC2)Oc2cc(C#Cc3cccnc3)ccc2S1(=O)=O	-17
C[C@@H]1CN([C@H](C)CO)C(=O)c2cc(C#Cc3ccccc3F)cnc2O[C@@H]1CN(C)S(=O)(=O)c1ccccc1	3
COc1ccc(NC(=O)Nc2ccc3c(c2)OC[C@@H](C)NC[C@H](C)[C@@H](OC)CN(C)C3=O)cc1	-1
CC(C)C#Cc1ccc2c(c1)O[C@H](CN(C)C(=O)c1ccccc1)[C@@H](C)CN([C@H](C)CO)S2(=O)=O	-35
CC(C)C#Cc1ccc2c(c1)O[C@@H](CN(C)C(=O)CN(C)C)[C@H](C)CN([C@H](C)CO)S2(=O)=O	-3
CN1C(=O)c2cc(NC(=O)Cc3ccccc3)ccc2OC[C@@H]2O[C@H](CC(=O)NCc3ccc(Cl)cc3)CC[C@@H]21	-293
COCC#Cc1ccc2c(c1)O[C@@H](CN(C)Cc1cncnc1)[C@@H](C)CN([C@H](C)CO)S2(=O)=O	0
C[C@H]1CN([C@@H](C)CO)S(=O)(=O)c2ccc(Br)cc2O[C@H]1CN(C)C(=O)CC1CC1	3
COCC#Cc1ccc2c(c1)O[C@@H](CN(C)C(=O)C1CCCCC1)[C@H](C)CN([C@H](C)CO)S2(=O)=O	-12
C[C@@H]1CN([C@H](C)CO)C(=O)c2cc(Br)cnc2O[C@@H]1CN(C)Cc1cccc(F)c1	3
CCNC(=O)Nc1ccc2c(c1)C(=O)N(C)[C@H]1CC[C@H](CC(=O)Nc3ccccc3F)O[C@@H]1CO2	53*
COc1ccccc1-c1ccc2c(c1)O[C@@H](CN(C)S(=O)(=O)c1ccccc1)[C@@H](C)CN([C@@H](C)CO)S2(=O)=O	1
COc1ccccc1C#Cc1ccc2c(c1)O[C@H](CN(C)Cc1cccnc1)[C@@H](C)CN([C@@H](C)CO)S2(=O)=O	40*
CCCN(C)C[C@H]1Oc2cc(C#CC(C)C)ccc2S(=O)(=O)N([C@@H](C)CO)C[C@H]1C	-29
C[C@H]1CN([C@@H](C)CO)S(=O)(=O)c2ccc(C#CC(C)(C)O)cc2O[C@@H]1CN(C)CC1CC1	3
C/C=C/c1ccc2c(c1)O[C@@H](CN(C)C(=O)c1ccc3c(c1)OCO3)[C@@H](C)CN([C@@H](C)CO)S2(=O)=O	-1
C[C@H]1CN([C@@H](C)CO)C(=O)c2cc(-c3ccccc3F)cnc2O[C@@H]1CN(C)Cc1ccccc1F	7
Cc1nn(C)cc1NC(=O)C[C@@H]1CC[C@@H]2[C@@H](COc3ccc(NC(=O)Nc4cccc(Cl)c4)cc3C(=O)N2C)O1	48*
CO[C@H]1CN(C)C(=O)c2cc(NC(=O)Nc3ccccc3)ccc2OC[C@@H](C)NC[C@@H]1C	0
CCC(=O)N1C[C@H](C)[C@@H](OC)CN(C)C(=O)c2ccc(NC(=O)C3CCCCC3)cc2OC[C@H]1C	-2
CCOC(=O)/C(C#N)=C1/C=CN(Cc2ccccc2)C=N1	33*
CC(C)C(=O)Nc1ccc2c(c1)C(=O)N(C)[C@@H]1CC[C@@H](CC(=O)N[C@H](C)c3ccccc3)O[C@@H]1CO2	70*
COc1cccc(C#Cc2ccc3c(c2)O[C@@H](CN(C)S(=O)(=O)c2ccccc2F)[C@@H](C)CN([C@H](C)CO)S3(=O)=O)c1	-1
CN1C(=O)c2cc(NC(=O)c3cccs3)ccc2OC[C@H]2O[C@@H](CC(=O)N3CCCCC3)CC[C@H]21	37*
SMILES	miR122 inh
C[C@H]1CN([C@@H](C)CO)C(=O)c2cc(-c3cccnc3)cnc2O[C@@H]1CN(C)Cc1ccc(Oc2ccccc2)cc1	6
C[C@@H]1CN([C@@H](C)CO)C(=O)c2cc(C#Cc3ccccn3)cnc2O[C@H]1CN(C)C(=O)CCN1CCCCC1	-2
Cc1ccc(-c2cnc3c(c2)C(=O)N([C@@H](C)CO)C[C@H](C)[C@H](CN(C)C(=O)c2ccncc2)O3)cc1	0
CO[C@@H]1CN(C)C(=O)c2ccc(NC(=O)NC(C)C)cc2OC[C@H](C)NC[C@H]1C	-4
COc1ccccc1-c1cnc2c(c1)C(=O)N([C@H](C)CO)C[C@H](C)[C@@H](CN(C)C(=O)c1ccccc1)O2	-14
C[C@@H]1CN([C@@H](C)CO)C(=O)c2cc(C#CC3CCCC3)cnc2O[C@H]1CN(C)C(=O)C1CCC1	1
COc1ccc(-c2cnc3c(c2)C(=O)N([C@@H](C)CO)C[C@@H](C)[C@H](CN(C)C(=O)C2CCOCC2)O3)cc1	0
O=C(Nc1ccc(F)cc1)N1C[C@H]2[C@@H](c3ccccc31)[C@H](CO)N2C(=O)c1ccncc1	50*
CCCC#Cc1ccc2c(c1)O[C@H](CN(C)C(=O)NCCC)[C@H](C)CN([C@@H](C)CO)S2(=O)=O	-10
COCC(=O)N1[C@H](CO)[C@H]2c3ccccc3N(C(=O)c3ccccc3F)C[C@H]21	44*
C[C@@H]1CN([C@@H](C)CO)S(=O)(=O)c2ccc(C#CC3(O)CCCC3)cc2O[C@@H]1CN(C)C(=O)c1cccnc1	47*
COc1ccccc1-c1cnc2c(c1)C(=O)N([C@@H](C)CO)C[C@H](C)[C@@H](CN(C)CC1CCCC1)O2	6
C[C@@H]1CN([C@H](C)CO)S(=O)(=O)c2ccc(C#CC3(O)CCCC3)cc2O[C@H]1CN(C)C(=O)Nc1ccc(F)cc1	-3
C[C@@H]1CN([C@@H](C)CO)S(=O)(=O)c2ccc(C#CC3CC3)cc2O[C@@H]1CN(C)Cc1ccccn1	-14
CC(=O)N(C)C[C@@H]1Oc2cc(C#C[C@H](C)O)ccc2S(=O)(=O)N([C@@H](C)CO)C[C@H]1C	7
C[C@H](CO)N1C[C@H](C)[C@H](CN(C)CC2CCOCC2)Oc2cc(C#Cc3cccnc3)ccc2S1(=O)=O	3
COc1ccc(C#Cc2cnc3c(c2)C(=O)N([C@H](C)CO)C[C@H](C)[C@H](CN(C)CC2CCOCC2)O3)cc1	-5
CC#CCCCC(=O)Nc1ccccc1C(=O)O	32*
C[C@@H]1CN([C@H](C)CO)C(=O)c2cc(-c3cccc(C(=O)N(C)C)c3)cnc2O[C@@H]1CN(C)CC1CC1	1
C[C@H]1CN([C@@H](C)CO)C(=O)c2cc(C#CCN(C)C)cnc2O[C@@H]1CN(C)C(=O)Cc1ccncc1	2
COCC#Cc1ccc2c(c1)O[C@@H](CN(C)C(=O)COC)[C@@H](C)CN([C@@H](C)CO)S2(=O)=O	0
Cn1cnc(S(=O)(=O)N2C[C@@H](O)COC[C@H]3O[C@@H](CC(=O)NC4CCCC4)CC[C@@H]32)c1	-127
COc1cccc(S(=O)(=O)N(C)C[C@H]2Oc3ncc(C#CCC(C)C)cc3C(=O)N([C@H](C)CO)C[C@H]2C)c1	0
C[C@H]1CN([C@@H](C)CO)C(=O)c2cc(-c3ccccc3)cnc2O[C@@H]1CN(C)C(=O)Nc1ccc2c(c1)OCO2	1
CCCNC(=O)C[C@@H]1CC[C@@H]2[C@@H](COc3ccc(NC(=O)Nc4ccccc4F)cc3C(=O)N2C)O1	50*
COc1cccc(/C=N/Nc2ccc([N+](=O)[O-])cn2)c1O	33*
C[C@H]1CN([C@@H](C)CO)C(=O)c2cc(C#Cc3cccc(F)c3)cnc2O[C@@H]1CN(C)C(=O)C1CC1	0
COc1ccccc1C(=O)Nc1ccc2c(c1)C(=O)N(C)[C@H]1CC[C@H](CC(=O)NCc3ccc(Cl)c(Cl)c3)O[C@@H]1CO2	-139
CC(C)c1ccc(NC(=O)C[C@H]2CC[C@H]3[C@@H](COc4ccc(NC(=O)Nc5ccc(F)c(F)c5)cc4C(=O)N3C)O2)cc1	45*
